From PubChem BioAssay AID779 (Sanford-Burnham Center for Chemical Genomics, 2007) come the findings set out here.

By IC50 is commonly meant the midpoint of a concentration-inhibition curve.

Structures are written as SMILES. Calls of active or inactive are those of the source. No rule for the calls is given here.

A short description of this experiment: PLAP enzyme activity inhibition – biochemical, colorimetric, counter-screen, dose response (AID 779). The conditions noted are these: colorimetric OD read-out. A general note: A counterscreen serves to expose hits that act by an unwanted route or on another target.
Turning to `Oc1c(N=Nc2ccccn2)ccc2ccccc12`, the IC50 is > 50 µM (inactive).

In the case of `CC(=O)Nc1ccc(NC2=Nc3ccccc3N3C2=Nc2c(c(C)nn2-c2ccccc2)C3c2ccccc2)cc1` (configuration not stated), the IC50 is > 50 µM (inactive).

`CCOC(=O)c1cc(-c2ccc(/C=C3/C(=O)NC(=O)C(C#N)=C3C)o2)ccc1Cl`: the IC50 is > 50 µM (inactive).

For `Cc1ccccc1C(=O)c1cccn1CC(=O)NCC1CCCO1` (configuration not stated), the IC50 is > 50 µM (inactive).

As for `Cc1ccc(C)c(OCc2nnc(N)s2)c1`, the IC50 was > 50 µM (inactive).

Regarding `Cc1cccc2cc(/C=C3\N=C(c4ccccc4)OC3=O)c(N3CCOCC3)nc12`, the IC50 is > 50 µM (inactive).

Regarding `CC(C(=O)O)N1C(=O)/C(=C/C=C/c2ccco2)SC1=S` (configuration not stated), the IC50 is > 50 µM (inactive).

Consider `Cc1cc(C)c2nc(N3CCCN(C(=O)c4ccco4)CC3)c(C#N)cc2c1`, for which the IC50 is > 50 µM (inactive).

Regarding `COC(=O)CSc1nc(-c2ccccc2)cc(-c2ccco2)c1C#N`, the IC50 was > 50 µM (inactive).

On to `O=C(CCN1C(=O)/C(=C/C=C/c2ccccc2)SC1=S)Nc1nccs1`, for which the IC50 is > 50 µM (inactive).

`O=S(=O)(c1ccc2nc(-c3ccco3)c(-c3ccco3)nc2c1)N1CCOCC1`: the IC50 was > 50 µM (inactive).

As to `CCCCN(CCCC)C1=Nc2ccccc2N/C1=C(/C#N)C(=O)OCC`, the IC50 is > 50 µM (inactive).

Take `CCCCN1C(=O)/C(=C/C=C2\N(C)c3ccccc3C2(C)C)SC1=S`: the IC50 was > 50 µM (inactive).

In the case of `Cc1c(NC(=O)CCN2C(=O)c3ccccc3C2=O)c(=O)n(-c2ccccc2)n1C`, the IC50 is > 50 µM (inactive).

Regarding `CCN(CC)C(=O)CSc1nc2cc(OC)c(OC)cc2c(=O)n1Cc1ccc(Cl)cc1`, the IC50 is > 50 µM (inactive).

Consider `CCn1c(O)c(/C=N/N=C/c2ccccc2)c2ccc(C3=NNC(=O)CC3)cc21`, for which the IC50 is > 50 µM (inactive).

`CCOC(=O)C1=C(C)N=c2s/c(=C/c3ccco3)c(=O)n2C1c1cccc(OC)c1` (configuration not stated): the IC50 is > 50 µM (inactive).

In the case of `Cc1occc1-c1nnc(SCC(=O)Nc2ccccc2-c2ccccc2)n1C`, the IC50 was > 50 µM (inactive).

As to `O=C(O)c1ccccc1C(=O)NNc1ccc(F)cc1`, the IC50 was > 50 µM (inactive).

Consider `COc1ccc2oc(/C=C/N(C)C)c(C(=O)c3ccc(Cl)cc3)c2c1`, for which the IC50 is > 50 µM (inactive).

For `CCOC(=O)c1cc(OC(=O)c2ccccc2OC)n(-c2ccccc2)n1`, the IC50 is > 50 µM (inactive).

Turning to `CCN(CCNC(=O)C1CCCN(S(=O)(=O)CC)C1)c1ccccc1` (configuration not stated), the IC50 is > 50 µM (inactive).

With `CSc1nc(NCCOCCO)c2sc3nc(-c4ccco4)c4c(c3c2n1)CCC4`, the IC50 is > 50 µM (inactive).

Take `CCn1c(COc2ccccc2C)nnc1SCC(=O)Nc1cc(C)on1`: the IC50 is > 50 µM (inactive).

For the compound `Cc1cc(C)n(CNc2nc(C(F)(F)F)cs2)n1`, the IC50 is > 50 µM (inactive).

Consider `O=C(Nc1cccc2ccccc12)/C(=C/c1ccc([N+](=O)[O-])cc1)NC(=O)c1ccccc1`, for which the IC50 is > 50 µM (inactive).

In the case of `CCOC(=O)c1c(NC(=S)Nc2ccccc2)sc2c1CCN(CCc1ccccc1)C2`, the IC50 is > 50 µM (inactive).

On to `COc1cccc(C2(CSc3nnc(-c4cc(OC)c(OC)c(OC)c4)o3)OCCO2)c1`, for which the IC50 is > 50 µM (inactive).

As for `Fc1ccc(-c2cc3nc4c(c(N5CCOCC5)n3n2)CCCC4)cc1`, the IC50 is > 50 µM (inactive).

For the compound `O=C1/C(=C\c2ccco2)SC(=S)N1Cc1ccccc1`, the IC50 was > 50 µM (inactive).

As to `CCN(CCO)c1nc(SC)nc2c1sc1nc(-c3ccco3)c3c(c12)CCC3`, the IC50 is > 50 µM (inactive).

For `Nc1ccc(Br)c2c1C(=O)c1ccccc1C2=O`, the IC50 was > 50 µM (inactive).
